# Measured values: PubChem BioAssay (NCI)
# This is part of a sample that, as a whole, favours compounds with a hit. Of some 83,000 tested, about 20% had one in any assay.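 In brief: 96-well plates, 48 h treatment, single concentration, percent growth endpoint.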 Unmarked numbers belong to inactive results. Active and inactive are the calls of the source. Rule for the calls: active = growth percent below 10; inactive = the rest.
# Test system: T-47D breast
# Test: NCI-60 one-dose screen, 48 h (100 = growth as untreated, 0 = no growth, -100 = all killed)
# Conditions: 10 µM
row,SMILES,growth
1,CC(=O)/C(=C\c1ccc(Cl)cc1)c1ccccc1,47.8%
2,COc1ccc2nc(NC(=O)Nc3c(F)cccc3F)sc2c1,106%
3,COc1cc(Cn2c(-c3ccccc3)cc3c2-c2oncc2CC3)cc(OC)c1,45.8%
4,CCC(CCNc1cc(OC)cc2cccnc12)CN1C(=O)c2ccccc2C1=O (stereo not given),32.7%
5,CCOC(=O)c1sc(NC(=O)c2cc(OC)c(OC)c(OC)c2)nc1C,118%
6,C#CCNCCN1C(=O)c2ccc3c4c(ccc(c24)C1=O)C(=O)N(CCNCC#C)C3=O,54.8%
7,CC(=O)Nc1nc(C)c(C(=O)NNC=O)s1,127%
8,CCN(CCCNC(=O)Cc1cc(=O)oc2cc(N(C)C)ccc12)CCNc1ccnc2cc(Cl)ccc12,123%
9,Cc1nc(N)sc1Sc1nc2ccc(Cl)cc2c(=O)n1-c1ccc(Oc2ccccc2)cc1,75.5%
10,COc1ccc(-c2nnc(COc3ccc(NC(=O)Nc4cccc(C(F)(F)F)c4)cc3F)o2)cc1,34.8%
11,Cc1ccc(/C(CS(=O)(=O)c2ccc(C)cc2)=N\O)cc1,103%
12,O=[N+]([O-])c1ccc(-c2nc(-c3ccccc3)c(-c3ccccc3)n2-c2ccccc2)cc1,21.6%
13,COc1ccc(NC(=O)CCn2cnc3c(cc(-c4ccccc4)n3-c3ccccc3)c2=O)cc1,90.8%
14,CCCCCCCCCCCC(=O)NCCCN(C)C,84.8%
15,COc1ccc(S(=O)(=O)Nc2ccc(OCc3nnc(-c4ccc(Cl)cc4)o3)c(F)c2)cc1,9.53% (active)
